This is an account of results in PubChem BioAssay AID1220 (Sanford-Burnham Center for Chemical Genomics, 2008).

About 1,300 (0.68%) of roughly 190,000 compounds were called active. Many of the other results were omitted from the sample, so actives are more common in it than they were. Values without a mark were called inactive. Rule as the data show it: active = inhibition above about 50%; inactive = the rest.

For this assay, the target named is Mannose-6-phosphate isomerase (Homo sapiens) (UniProt P34949). Description: human PMI inhibitors, high substrate, primary screen, biochemical, fluorescence intensity, high mannose 6-phosphate (AID 1220). Conditions: recombinant PMI enzyme, coupled fluorescence intensity; at 20 µM; active compounds read high.
Sequence of Mannose-6-phosphate isomerase (Homo sapiens) (P34949 whole entry, looked up): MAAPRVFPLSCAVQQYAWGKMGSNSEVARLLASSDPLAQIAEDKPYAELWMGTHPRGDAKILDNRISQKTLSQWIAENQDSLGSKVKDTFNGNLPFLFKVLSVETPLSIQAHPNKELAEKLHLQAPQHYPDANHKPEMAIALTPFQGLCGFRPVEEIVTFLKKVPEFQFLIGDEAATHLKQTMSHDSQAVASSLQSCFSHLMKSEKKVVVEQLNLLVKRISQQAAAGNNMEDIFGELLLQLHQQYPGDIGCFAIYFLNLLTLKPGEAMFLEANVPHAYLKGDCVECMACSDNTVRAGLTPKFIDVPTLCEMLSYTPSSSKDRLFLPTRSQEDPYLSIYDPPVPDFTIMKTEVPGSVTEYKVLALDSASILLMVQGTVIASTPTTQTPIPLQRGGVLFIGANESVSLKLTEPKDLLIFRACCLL
As for `CC1(C)CC(=O)C(C2=NC(C)(C)Cc3ccccc32)=C(O)C1`, the inhibition is -9.5%.

On to `COCCCn1c(=N)c(C(=O)NCC2CCCO2)cc2c(=O)n3ccccc3nc21` (stereo unspecified), for which the inhibition is 5.1%.

On to `O=C(CCNc1cccc(F)c1)c1cccc([N+](=O)[O-])c1`, for which the inhibition is 40.6%.

With `COc1cc(/C=C2/CCc3ccccc3C2=O)cc(OC)c1OC`, the inhibition was 23.1%.

Regarding `Cc1cc(C)c(NC(=O)COC(=O)Cc2ccsc2)c(C)c1`, the inhibition was -8.2%.

Consider `COc1ccc(CNC(=O)COC(=O)/C=C/c2ccco2)cc1`, for which the inhibition was -4.8%.

Turning to `CCOC(=O)c1c(-c2ccc(C)o2)csc1N`, the inhibition is 51.6% (active).

As for `Cc1nn(-c2nc3ccccc3s2)c(N)c1-c1ccc(Cl)cc1`, the inhibition is -4.7%.

Turning to `N#CC1=C(N)Oc2cc3ccccc3cc2C1c1cccs1` (stereo unspecified), the inhibition is 7.9%.

Take `O=C(CN1CCC(NC(=O)Cc2ccccc2)CC1)Nc1ccccc1Br`: the inhibition was -0.4%.

For the compound `O=C(Nc1ccc(S(=O)(=O)Nc2ccc(F)cc2)cc1)c1ccc(CN2CCOCC2)cc1`, the inhibition was 17%.

On to `CC(Sc1nncn1C)C(=O)Nc1nnc(-c2ccccc2)s1` (stereo unspecified), for which the inhibition was 6%.

`CC[n+]1c(/C=C/N(C)c2ccccc2)oc2ccc(Cl)cc21`: the inhibition was 51.8% (active).

Regarding `CC(NC(=O)CSCc1ccccc1Br)c1ccccc1` (stereo unspecified), the inhibition was 4.4%.

Consider `O=C(NCc1ccccn1)C(=O)NCC(c1ccco1)N1CCOCC1` (stereo unspecified), for which the inhibition was -8.8%.

Consider `O=C(Oc1cccc2c(OC(=O)N3CCOCC3)cccc12)N1CCOCC1`, for which the inhibition was 2.4%.

Regarding `Cn1c(SCC(=O)Nc2cccc(Br)c2)nnc1-c1cc2ccccc2o1`, the inhibition was -14.1%.

On to `NC(Cc1c[nH]c2ccccc12)C(=O)NCc1ccco1` (stereo unspecified), for which the inhibition is 55.4% (active).

Regarding `O=C(Nc1cccc(NC(=O)c2ccc3c(c2)OCO3)c1)c1ccccc1`, the inhibition is 6.5%.

As to `COc1ccc(CN2CCNC(=O)C2CC(=O)N2CCCCO2)cc1OC` (stereo unspecified), the inhibition is 45.9%.

In the case of `O=C1CC(C(=O)N(c2ccccc2)C(C(=O)NC2CCCC2)c2ccncc2)CS1` (stereo unspecified), the inhibition was 0.6%.

For the compound `O=C1c2ccccc2-c2onc3ccc(NCc4ccco4)c1c23`, the inhibition is 58.1% (active).

As for `O=C(COc1cccnc1[N+](=O)[O-])NCc1cccs1`, the inhibition is 3%.

In the case of `COC(=O)c1ccc2c(c1)NC1=C(C(=O)CC(C)(C)C1)C(c1ccncc1)N2` (stereo unspecified), the inhibition is 61.3% (active).

Regarding `Brc1ccc(C2=Nc3cccc4cccc(c34)N2)o1`, the inhibition is 12.1%.

As to `Cc1ncc(CC(=O)n2cc(C(=O)c3cc(F)ccc3O)cn2)s1`, the inhibition is 8.5%.

A word on the inhibition: it is the drop in the measured response relative to a control, in per cent.
